Test results as given in PubChem BioAssay AID1159580 (chemical genetic matrix, 2015).
Where “and” joins values, the source holds several entries; their conditions need not be identical. Identical values can stand only once. About 2,000 (36%) of roughly 5,500 compounds were called active. About 18% were inconclusive and are not listed. Cut-off read from the data, not from the text of the source: active = normalized growth mostly below about 0.91 (no sharp cut-off); inconclusive = no clear call, values can overlap the other calls; inactive = mostly above about 0.92. This is one part of the list.

Assay: chemical genetic growth profiling, strain panel (AID 1159580);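 note: tested at 20 µM; growth read once vehicle control cultures reached saturation at 30 °C; 1 = growth at the plate median or of vehicle wells; lower values mean less growth of the strain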
Details: S. cerevisiae deletion strains, growth OD

Measured: normalized growth

CC12CCC(=O)C=C1CCC1C2[C@@H](O)CC2(C)C1CC[C@]2(O)C(=O)COP(=O)(O)O (stereo partly drawn)
inactive: locus YAL013W, strain DEP1, active compounds read low 1.02 | locus YAL021C, strain ccr4, active compounds read low 1 | locus YAL026C, strain drs2, active compounds read low 0.999 | locus YAL030W, strain snc1, active compounds read low 1.01 | locus YBL061C, strain skt5, active compounds read low 0.998 | locus YBR009C, strain hhf1, active compounds read low 0.994 | locus YBR021W, strain FUR4, active compounds read low 1.02 | locus YBR023C, strain chs3, active compounds read low 0.992 | locus YBR171W, strain sec66, active compounds read low 1 | locus YBR229C, strain ROT2, active compounds read low 1.01 | locus YBR231C, strain swc5, active compounds read low 0.989 | locus YBR279W, strain paf1, active compounds read low 1 | locus YCL011C, strain gbp2, active compounds read low 0.991 | locus YCL016C, strain dcc1, active compounds read low 0.973 | locus YCL029C, strain bik1, active compounds read low 1.01 | locus YCL061C, strain MRC1, active compounds read low 0.999 | locus YCL069W, strain vba3, active compounds read low 1.01 | locus YCR088W, strain abp1, active compounds read low 0.995 | locus YDL005C, strain med2, active compounds read low 0.997 | locus YDL035C, strain GPR1, active compounds read low 1.01 | locus YDL040C, strain nat1, active compounds read low 1.01 | locus YDL074C, strain BRE1, active compounds read low 1.02 | locus YDL101C, strain DUN1, active compounds read low 1.01 | locus YDL185W, strain tfp1, active compounds read low 1 | locus YDL192W, strain arf1, active compounds read low 1.01 | locus YDR001C, strain nth1, active compounds read low 0.996 | locus YDR069C, strain doa4, active compounds read low 1.01 | locus YDR101C, strain arx1, active compounds read low 1.03 | locus YDR137W, strain rgp1, active compounds read low 0.992 | locus YDR150W, strain NUM1, active compounds read low 1.02 | locus YDR159W, strain sac3, active compounds read low 1 | locus YDR162C, strain NBP2, active compounds read low 1.01 | locus YDR195W, strain ref2 0.992 | locus YDR297W, strain sur2, active compounds read low 0.996 | locus YDR318W, strain mcm21, active compounds read low 0.999 | locus YDR334W, strain swr1, active compounds read low 0.998 | locus YDR335W, strain msn5, active compounds read low 1.01 | locus YDR388W, active compounds read low 1 | locus YDR392W, strain spt3, active compounds read low 0.928 | locus YDR502C, strain sam2, active compounds read low 1 | locus YEL003W, strain gim4, active compounds read low 1 | locus YEL037C, strain rad23, active compounds read low 1.01 | locus YEL061C, strain CIN8 (second series), active compounds read low 1 | locus YEL061C, strain CIN8, active compounds read low 1.02 | locus YER015W, strain faa2, active compounds read low 1 | locus YER016W, strain bim1, active compounds read low 1 | locus YER110C, active compounds read low 1.01 | locus YER111C, strain swi4, active compounds read low 1 | locus YER155C, strain BEM2 (second series), active compounds read low 1.01 | locus YER155C, strain BEM2, active compounds read low 1.01 | locus YER167W, strain BCK2, active compounds read low 1.01 | locus YFR010W, strain ubp6, active compounds read low 1.01 | locus YGL078C, strain dbp3, active compounds read low 0.994 | locus YGL086W, strain mad1, active compounds read low 1 | locus YGL167C, strain pmr1, active compounds read low 0.996 | locus YGL173C, strain kem1, active compounds read low 0.995 | locus YGL227W, strain vid30, active compounds read low 0.996 | locus YGL240W, strain doc1, active compounds read low 1.01 | locus YGL248W, strain PDE1, active compounds read low 1 | locus YGL253W, strain hxk2, active compounds read low 1.01 | locus YGR078C, strain PAC10, active compounds read low 1.01 | locus YGR135W, strain pre9, active compounds read low 0.997 | locus YGR229C, strain SMI1, active compounds read low 1.02 | locus YGR252W, strain gcn5, active compounds read low 0.958 | locus YHR013C, strain ard1, active compounds read low 0.991 | locus YHR027C, strain rpn1, active compounds read low 0.994 | locus YHR030C, strain SLT2, active compounds read low 1.02 and 0.987 | locus YHR079C, strain IRE1 (second series), active compounds read low 1 | locus YHR079C, strain IRE1, active compounds read low 0.96 | locus YHR094C, strain hxt1, active compounds read low 1.01 | locus YHR129C, strain ARP1, active compounds read low 1.01 | locus YHR142W, strain chs7, active compounds read low 0.993 | locus YHR200W, strain rpn10, active compounds read low 1.01 | locus YIL066C, strain RNR3, active compounds read low 1.02 | locus YIL073C, strain SPO22, active compounds read low 1.01 | locus YIL125W, strain kgd1, active compounds read low 0.985 | locus YIR030C, strain dcg1, active compounds read low 1.01 | locus YJL092W, strain hpr5, active compounds read low 1 | locus YJL095W, strain BCK1 (second series), active compounds read low 0.995 | locus YJL095W, strain BCK1, active compounds read low 1.01 and 0.981 | locus YJL115W, strain asf1, active compounds read low 0.997 | locus YJL129C, strain trk1, active compounds read low 1.01 | locus YJL134W, strain LCB3, active compounds read low 1.01 | locus YJL154C, strain vps35, active compounds read low 1 | locus YJL164C, strain tpk1, active compounds read low 0.995 | locus YJL166W, strain qcr8, active compounds read low 0.986 | locus YJL168C, strain set2, active compounds read low 0.998 | locus YJL187C, strain SWE1 (second series), active compounds read low 1.01 | locus YJL187C, strain SWE1, active compounds read low 1 | locus YJR043C, strain POL32, active compounds read low 1.02 | locus YJR066W, strain TOR1, active compounds read low 0.917 | locus YKL009W, strain mrt4, active compounds read low 1.01 | locus YKL068W, active compounds read low 1.01 | locus YKL085W, strain MDH1 (second series), active compounds read low 1 | locus YKL085W, strain MDH1, active compounds read low 1 | locus YKL160W, strain elf1, active compounds read low 0.985 | locus YKL190W, strain CNB1, active compounds read low 1.02 | locus YKR001C, strain vps1, active compounds read low 0.997 | locus YKR026C, strain gcn3, active compounds read low 1.01 | locus YKR091W, strain srl3, active compounds read low 1 | locus YLL001W, strain dnm1, active compounds read low 0.982 | locus YLL026W, active compounds read low 1 | locus YLL041C, strain sdh2, active compounds read low 0.997 | locus YLR027C, strain aat2, active compounds read low 1.01 | locus YLR039C, strain RIC1, active compounds read low 0.976 | locus YLR058C, strain SHM2, active compounds read low 1 | locus YLR102C, strain apc9, active compounds read low 0.998 | locus YLR113W, strain HOG1, active compounds read low 1 | locus YLR221C, strain rsa3, active compounds read low 0.986 | locus YLR258W, strain gsy2, active compounds read low 1.03 | locus YLR262C, strain YPT6 (second series), active compounds read low 0.987 | locus YLR262C, strain YPT6, active compounds read low 1.06 | locus YLR268W, strain sec22, active compounds read low 0.993 | locus YLR320W, strain mms22, active compounds read low 0.994 | locus YLR330W, strain CHS5, active compounds read low 1.01 | locus YLR342W, strain FKS1 (second series), active compounds read low 1 | locus YLR342W, strain FKS1, active compounds read low 1 | locus YLR357W, strain rsc2, active compounds read low 0.998 | locus YLR370C, strain arc18, active compounds read low 1.01 | locus YLR371W, strain rom2, active compounds read low 0.994 | locus YLR384C, strain iki3, active compounds read low 0.995 | locus YLR418C, strain cdc73, active compounds read low 0.982 | locus YML016C, strain PPZ1, active compounds read low 1 | locus YML032C, strain rad52, active compounds read low 0.991 | locus YML120C, strain ndi1, active compounds read low 0.995 | locus YML124C, strain tub3, active compounds read low 0.999 | locus YMR058W, strain fet3, active compounds read low 0.998 | locus YMR078C, strain ctf18, active compounds read low 1 | locus YMR125W, strain sto1, active compounds read low 0.997 | locus YMR129W, active compounds read low 1 | locus YMR205C, strain PFK2, active compounds read low 0.983 | locus YMR223W, strain ubp8, active compounds read low 0.993 | locus YMR231W, strain pep5, active compounds read low 1 | locus YMR263W, strain SAP30, active compounds read low 1.02 | locus YMR307W, strain GAS1, active compounds read low 0.988 | locus YNL067W, strain RPL9B, active compounds read low 1.02 | locus YNL071W, strain lat1, active compounds read low 1 | locus YNL128W, strain TEP1, active compounds read low 1.03 | locus YNL183C, strain NPR1, active compounds read low 0.951 | locus YNL209W, strain ssb2, active compounds read low 1 | locus YNL233W, strain BNI4, active compounds read low 1.01 | locus YNL248C, strain rpa49, active compounds read low 1.01 | locus YNL250W, strain rad50, active compounds read low 1 | locus YNL271C, strain bni1, active compounds read low 1 | locus YNL298W, strain CLA4, active compounds read low 0.992 | locus YNL307C, strain MCK1, active compounds read low 1 | locus YNL322C, strain KRE1 (second series), active compounds read low 0.999 | locus YNR049C, strain mso1, active compounds read low 0.995 | locus YNR052C, strain pop2, active compounds read low 0.998 | locus YOL012C, strain htz1 0.651 | locus YOL147C, strain pex11, active compounds read low 1.01 | locus YOR001W, strain rrp6, active compounds read low 0.989 | locus YOR061W, strain CKA2, active compounds read low 1 | locus YOR069W, strain VPS5, active compounds read low 1.01 | locus YOR070C, strain gyp1, active compounds read low 0.999 | locus YOR080W, strain dia2, active compounds read low 0.999 | locus YOR083W, strain WHI5, active compounds read low 0.993 | locus YOR106W, strain vam3, active compounds read low 0.976 | locus YOR136W, strain idh2, active compounds read low 0.995 | locus YOR144C, strain elg1, active compounds read low 1 | locus YOR184W, strain ser1, active compounds read low 0.992 | locus YOR231W, strain MKK1, active compounds read low 0.981 | locus YOR265W, strain rbl2, active compounds read low 1 | locus YOR270C, strain vph1, active compounds read low 1.01 | locus YOR290C, strain snf2, active compounds read low 0.914 | locus YOR316C, strain cot1, active compounds read low 1.01 | locus YPL051W, strain arl3, active compounds read low 0.986 | locus YPL055C, strain LGE1, active compounds read low 1.01 | locus YPL078C, strain atp4, active compounds read low 0.995 | locus YPL106C, strain sse1, active compounds read low 0.969 | locus YPL240C, strain hsp82, active compounds read low 0.991 | locus YPL241C, strain CIN2, active compounds read low 1.01 | locus YPL256C, strain CLN2, active compounds read low 0.957 | locus YPR119W, strain clb2, active compounds read low 1 | locus YPR141C, strain kar3, active compounds read low 1.01 | locus YPR163C, strain tif3, active compounds read low 1.01 | locus YPR167C, strain met16, active compounds read low 0.998 | strain wtn01, active compounds read low 1
